The full data set covers some 7,900 targets. This sample favours those with a hit. About 0.6% of all pairs of compound and target were hits.
Assays:
Assay in all cases: log2 fold change, soluble protein after heating vs DMSO (PISA); higher = thermal stabilisation; K562 cells, 10 uM, 30 min; active = over 0.2 and 3.5 SD of the protein, either way, in both replicates (recomputed)
saracatinib = compound: CN1CCN(CCOc2cc(OC3CCOCC3)c3c(Nc4c(Cl)ccc5c4OCO5)ncnc3c2)CC1 [saracatinib]
How it was run: (§1)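 K562 cells at 2×10^6 cells/mL were treated for 30 min with 10 μM compound, and aliquots were heated for 3 min over 48°C-58°C before pooling. Extraction used PBS with 0.5% NP-40 at 4°C, and soluble protein was the supernatant after 21,000xg for 90 min, measured by TMTpro 16plex LC-MS/MS with channel sums equalised. Thermal stability values, relative to control samples and from duplicates, are log2 fold changes.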

sotrastaurin = compound: CN1CCN(c2nc(C3=C(c4c[nH]c5ccccc45)C(=O)NC3=O)c3ccccc3n2)CC1 [sotrastaurin]
How it was run: as §1

alvocidib = compound: CN1CC[C@H](c2c(O)cc(O)c3c(=O)cc(-c4ccccc4Cl)oc23)[C@H](O)C1 [alvocidib]
How it was run: as §1

Tubastatin A = compound: CN1CCc2c(c3ccccc3n2Cc2ccc(C(=O)NO)cc2)C1 [Tubastatin A]
How it was run: as §1

[1] = compound: CNC(=O)C1=CC=CC=C1NC2=NC(=NC=C2Cl)NC3=C(C=C(C=C3)N4CCOCC4)OC
How it was run: as §1

defactinib = compound: CNC(=O)c1ccc(Nc2ncc(C(F)(F)F)c(NCc3nccnc3N(C)S(C)(=O)=O)n2)cc1 [defactinib]
How it was run: as §1

rucaparib = compound: CNCc1ccc(-c2[nH]c3cc(F)cc4c3c2CCNC4=O)cc1 [rucaparib]
How it was run: as §1

[2] = compound: CNc1nc(-c2ccc3c(N)n[nH]c3c2)cc(N2C[C@@H](C(=O)NC3CCCCC3)CC[C@H]2C)n1
How it was run: as §1

encorafenib = compound: COC(=O)N[C@@H](C)CNc1nccc(-c2cn(C(C)C)nc2-c2cc(Cl)cc(NS(C)(=O)=O)c2F)n1 [encorafenib]
How it was run: as §1

[3] = compound: COC(=O)[C@H](CCSC)NC(=O)C1=C(C=C(C=C1)NC[C@H](CS)N)C2=CC=CC=C2
How it was run: as §1

Measured: log2 fold change

GCLM (UniProt P48507)
Sequence of UniProt P48507 (P48507 whole entry, looked up): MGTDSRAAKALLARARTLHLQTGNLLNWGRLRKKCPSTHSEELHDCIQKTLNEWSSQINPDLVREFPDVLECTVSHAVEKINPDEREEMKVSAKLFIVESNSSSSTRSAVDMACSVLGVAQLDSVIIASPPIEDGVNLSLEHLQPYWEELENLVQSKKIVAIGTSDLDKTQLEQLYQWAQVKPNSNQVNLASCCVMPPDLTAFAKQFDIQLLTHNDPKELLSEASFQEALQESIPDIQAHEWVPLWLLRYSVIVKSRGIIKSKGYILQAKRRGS
inactive: saracatinib 0.012 | sotrastaurin -0.055 | alvocidib -0.126 | Tubastatin A 0.061 | [1] 0.155 | defactinib -0.151 | rucaparib 0.033 | [2] -0.045 | encorafenib 0.048 | [3] -0.042

GLUD2 (UniProt P49448)
inactive: sotrastaurin 0.056 | alvocidib -0.017 | Tubastatin A -0.016 | [1] 0.051 | defactinib 0.008 | rucaparib 0.003 | [2] 0.178 | encorafenib -0.117 | [3] -0.042
active: saracatinib 0.305

GABPA (UniProt Q06546)
Sequence of UniProt Q06546 (Q06546 whole entry, looked up): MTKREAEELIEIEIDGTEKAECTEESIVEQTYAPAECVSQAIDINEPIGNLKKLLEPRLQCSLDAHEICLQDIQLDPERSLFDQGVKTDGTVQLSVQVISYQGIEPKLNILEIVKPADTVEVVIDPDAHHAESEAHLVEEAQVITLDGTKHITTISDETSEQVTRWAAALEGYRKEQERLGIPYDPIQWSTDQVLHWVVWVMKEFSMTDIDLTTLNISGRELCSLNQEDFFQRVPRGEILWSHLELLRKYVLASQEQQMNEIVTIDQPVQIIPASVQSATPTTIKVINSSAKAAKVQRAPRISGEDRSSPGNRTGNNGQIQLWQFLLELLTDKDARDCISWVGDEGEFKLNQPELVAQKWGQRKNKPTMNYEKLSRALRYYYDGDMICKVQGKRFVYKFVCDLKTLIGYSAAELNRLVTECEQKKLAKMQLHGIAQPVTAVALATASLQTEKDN
inactive: saracatinib -0.065 | sotrastaurin -0.086 | alvocidib -0.134 | Tubastatin A 0.087 | [1] -0.063 | defactinib -0.064 | rucaparib -0.015 | [2] 0.018 | encorafenib 0.019 | [3] 0.011

FCHO1 (UniProt O14526)
inactive: saracatinib -0.064 | sotrastaurin -0.162 | alvocidib -0.049 | Tubastatin A 0.007 | [1] 0.043 | defactinib -0.042 | rucaparib 0.248 | [2] 0.054 | encorafenib 0.101 | [3] 0.046

IFRD2 isoform 2 (UniProt Q12894)
active: rucaparib -0.549
inactive: saracatinib 0.126 | sotrastaurin 0.31 | alvocidib -0.017 | Tubastatin A -0.272 | [1] 0.022 | defactinib 0.16 | [2] -0.095 | encorafenib -0.031 | [3] 0.026

HAT1 (UniProt O14929)
Sequence of UniProt O14929 (O14929 whole entry, looked up): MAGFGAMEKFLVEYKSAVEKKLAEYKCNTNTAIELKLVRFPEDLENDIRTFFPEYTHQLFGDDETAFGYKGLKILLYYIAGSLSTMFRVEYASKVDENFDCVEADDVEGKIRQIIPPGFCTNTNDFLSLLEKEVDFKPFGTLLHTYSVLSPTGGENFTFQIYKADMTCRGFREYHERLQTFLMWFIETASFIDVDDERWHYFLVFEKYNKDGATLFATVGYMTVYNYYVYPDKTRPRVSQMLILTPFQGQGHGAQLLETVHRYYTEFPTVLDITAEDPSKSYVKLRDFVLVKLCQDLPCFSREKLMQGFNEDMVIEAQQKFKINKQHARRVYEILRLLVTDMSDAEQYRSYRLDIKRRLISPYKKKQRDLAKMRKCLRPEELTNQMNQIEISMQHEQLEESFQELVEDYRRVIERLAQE
inactive: saracatinib 0.047 | sotrastaurin -0.058 | alvocidib -0.209 | Tubastatin A 0.036 | [1] 0.05 | defactinib -0.139 | rucaparib -0.066 | [2] -0.061 | encorafenib 0.064 | [3] -0.017

GTF2E2 (UniProt P29084)
Sequence of UniProt P29084 (P29084 whole entry, looked up): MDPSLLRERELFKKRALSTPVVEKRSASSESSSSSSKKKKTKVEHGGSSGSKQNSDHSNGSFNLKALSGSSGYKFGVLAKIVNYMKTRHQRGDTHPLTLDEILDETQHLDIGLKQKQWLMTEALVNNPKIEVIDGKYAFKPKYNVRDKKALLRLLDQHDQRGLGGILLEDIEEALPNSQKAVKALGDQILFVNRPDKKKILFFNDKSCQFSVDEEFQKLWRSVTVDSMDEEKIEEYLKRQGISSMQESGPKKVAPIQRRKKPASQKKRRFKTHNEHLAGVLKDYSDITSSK
inactive: saracatinib -0.103 | sotrastaurin -0.163 | alvocidib -0.023 | Tubastatin A 0.054 | [1] 0.056 | defactinib -0.085 | rucaparib 0.03 | [2] 0.025 | encorafenib 0.145 | [3] -0.035

FNTB (UniProt P49356)
inactive: saracatinib 0.046 | sotrastaurin 0.346 | alvocidib -0.113 | Tubastatin A 0.017 | [1] -0.036 | defactinib 0.095 | rucaparib 0.02 | [2] -0.007 | encorafenib -0.016
active: [3] 0.974

GALNT11 (UniProt Q8NCW6)
Sequence of UniProt Q8NCW6 (Q8NCW6 whole entry, looked up): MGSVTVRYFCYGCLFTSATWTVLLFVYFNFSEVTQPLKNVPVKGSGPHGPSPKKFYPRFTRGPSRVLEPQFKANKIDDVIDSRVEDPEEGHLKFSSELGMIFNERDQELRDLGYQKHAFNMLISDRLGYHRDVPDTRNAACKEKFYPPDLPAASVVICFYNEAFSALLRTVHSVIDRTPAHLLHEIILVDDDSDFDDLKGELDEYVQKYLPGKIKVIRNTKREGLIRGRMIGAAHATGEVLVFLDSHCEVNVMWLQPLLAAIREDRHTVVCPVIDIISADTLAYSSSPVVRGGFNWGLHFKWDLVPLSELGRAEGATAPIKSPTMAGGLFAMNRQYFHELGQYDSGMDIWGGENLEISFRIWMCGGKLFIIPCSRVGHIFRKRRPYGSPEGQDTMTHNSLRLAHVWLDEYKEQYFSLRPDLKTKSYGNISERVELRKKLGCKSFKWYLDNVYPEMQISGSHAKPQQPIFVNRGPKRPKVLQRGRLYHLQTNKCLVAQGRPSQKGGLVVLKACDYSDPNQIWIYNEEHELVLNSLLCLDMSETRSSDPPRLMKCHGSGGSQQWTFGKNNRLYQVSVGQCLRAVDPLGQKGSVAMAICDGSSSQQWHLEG
inactive: saracatinib -0.025 | sotrastaurin -0.024 | alvocidib 0 | Tubastatin A 0.028 | [1] 0.033 | defactinib -0.187 | rucaparib -0.047 | [2] 0.01 | encorafenib -0.064 | [3] -0.055

GDI1 (UniProt P31150)
inactive: saracatinib 0.017 | sotrastaurin 0.012 | alvocidib -0.067 | Tubastatin A -0.025 | [1] 0.012 | defactinib -0.046 | rucaparib -0.042 | [2] -0.015 | encorafenib 0.006 | [3] 0.009

GABARAPL1 isoform 2 (UniProt Q9H0R8)
Sequence of UniProt Q9H0R8 (Q9H0R8 whole entry, looked up): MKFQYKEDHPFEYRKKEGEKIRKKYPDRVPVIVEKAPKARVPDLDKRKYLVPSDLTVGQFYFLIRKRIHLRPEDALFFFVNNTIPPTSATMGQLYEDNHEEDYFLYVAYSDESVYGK
inactive: saracatinib -0.057 | sotrastaurin 0 | alvocidib -0.019 | Tubastatin A 0.08 | [1] 0.023 | defactinib -0.011 | rucaparib -0.079 | [2] -0.006 | encorafenib -0.004 | [3] -0.058

HK2 (UniProt P52789)
Sequence of UniProt P52789 (P52789 whole entry, looked up): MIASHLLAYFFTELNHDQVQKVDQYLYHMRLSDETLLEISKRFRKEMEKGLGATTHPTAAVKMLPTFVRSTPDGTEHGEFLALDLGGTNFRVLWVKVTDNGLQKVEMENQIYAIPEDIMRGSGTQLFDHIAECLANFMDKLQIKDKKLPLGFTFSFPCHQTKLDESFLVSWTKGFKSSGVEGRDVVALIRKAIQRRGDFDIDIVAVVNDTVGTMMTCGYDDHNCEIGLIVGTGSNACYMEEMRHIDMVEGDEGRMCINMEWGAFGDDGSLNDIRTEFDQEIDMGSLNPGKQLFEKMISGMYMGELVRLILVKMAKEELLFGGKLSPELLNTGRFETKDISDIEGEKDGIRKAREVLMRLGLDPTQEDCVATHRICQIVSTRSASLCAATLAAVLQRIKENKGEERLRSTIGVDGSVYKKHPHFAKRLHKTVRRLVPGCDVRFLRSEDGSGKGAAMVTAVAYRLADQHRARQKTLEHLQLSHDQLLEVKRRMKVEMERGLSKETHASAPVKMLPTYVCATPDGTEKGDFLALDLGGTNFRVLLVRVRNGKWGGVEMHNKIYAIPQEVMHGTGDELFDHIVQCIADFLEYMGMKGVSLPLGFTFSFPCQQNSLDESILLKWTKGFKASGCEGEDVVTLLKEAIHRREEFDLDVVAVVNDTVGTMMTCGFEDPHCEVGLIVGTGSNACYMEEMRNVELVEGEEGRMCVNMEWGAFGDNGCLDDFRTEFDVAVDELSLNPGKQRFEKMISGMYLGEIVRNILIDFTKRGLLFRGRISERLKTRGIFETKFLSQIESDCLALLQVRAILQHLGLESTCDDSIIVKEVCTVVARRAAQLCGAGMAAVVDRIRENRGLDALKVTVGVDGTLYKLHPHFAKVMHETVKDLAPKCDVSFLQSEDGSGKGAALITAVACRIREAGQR
active: [1] -0.334
inactive: saracatinib 0.008 | sotrastaurin -0.075 | alvocidib -0.054 | Tubastatin A -0.006 | defactinib -0.08 | rucaparib -0.011 | [2] -0.045 | encorafenib 0.026 | [3] -0.005

HDDC2 (UniProt Q7Z4H3)
Sequence of UniProt Q7Z4H3 (Q7Z4H3 whole entry, looked up): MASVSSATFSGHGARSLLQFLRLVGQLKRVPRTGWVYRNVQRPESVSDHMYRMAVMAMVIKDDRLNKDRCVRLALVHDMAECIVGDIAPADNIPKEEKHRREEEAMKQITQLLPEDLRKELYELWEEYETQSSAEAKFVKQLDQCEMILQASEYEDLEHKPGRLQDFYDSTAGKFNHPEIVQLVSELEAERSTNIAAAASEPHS
inactive: saracatinib 0.045 | sotrastaurin 0.042 | alvocidib -0.049 | Tubastatin A 0.015 | [1] 0.007 | defactinib -0.014 | rucaparib -0.014 | [2] 0.063 | encorafenib 0.014 | [3] -0.013

FECH isoform 2 (UniProt P22830)
inactive: saracatinib -0.035 | sotrastaurin 0.008 | alvocidib -0.016 | Tubastatin A -0.12 | [1] 0.245 | defactinib 0.102 | rucaparib 0.043 | [2] 0.538 | encorafenib -0.033 | [3] -0.116

GPAT4 (UniProt Q86UL3)
inactive: saracatinib 0.042 | sotrastaurin 0.046 | alvocidib -0.046 | Tubastatin A -0.039 | [1] 0.04 | defactinib -0.017 | rucaparib 0.055 | [2] -0.069 | encorafenib -0.021 | [3] 0.031

GMEB2 (UniProt Q9UKD1)
inactive: saracatinib 0.018 | sotrastaurin -0.019 | alvocidib -0.197 | Tubastatin A 0.051 | [1] -0.065 | defactinib -0.156 | [2] -0.023 | encorafenib -0.007 | [3] 0.008
active: rucaparib 0.275

GATA1 (UniProt P15976)
Sequence of UniProt P15976 (P15976 whole entry, looked up): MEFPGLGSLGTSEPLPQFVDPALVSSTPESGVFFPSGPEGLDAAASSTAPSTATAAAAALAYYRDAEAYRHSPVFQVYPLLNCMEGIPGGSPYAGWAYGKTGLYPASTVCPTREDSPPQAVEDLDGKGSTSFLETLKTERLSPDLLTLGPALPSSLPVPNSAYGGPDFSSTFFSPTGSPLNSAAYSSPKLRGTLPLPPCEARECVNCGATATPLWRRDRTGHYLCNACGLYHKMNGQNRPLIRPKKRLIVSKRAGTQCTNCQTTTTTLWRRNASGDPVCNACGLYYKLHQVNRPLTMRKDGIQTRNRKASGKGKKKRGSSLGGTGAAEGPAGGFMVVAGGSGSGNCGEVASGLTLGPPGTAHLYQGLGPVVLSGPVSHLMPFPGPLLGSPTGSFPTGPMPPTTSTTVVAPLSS
inactive: saracatinib 0.097 | sotrastaurin -0.042 | alvocidib 0.128 | Tubastatin A -0.049 | [1] 0.104 | defactinib 0.088 | rucaparib 0.086 | [2] -0.014 | encorafenib 0.054 | [3] 0

HDAC1 (UniProt Q13547)
active: Tubastatin A 1.52
inactive: saracatinib -0.004 | sotrastaurin -0.026 | alvocidib -0.137 | [1] -0.163 | defactinib -0.15 | rucaparib 0.023 | [2] 0.04 | encorafenib -0.046 | [3] -0.062

FRA10AC1 isoform 3 (UniProt Q70Z53)
Sequence of UniProt Q70Z53 (Q70Z53 whole entry, looked up): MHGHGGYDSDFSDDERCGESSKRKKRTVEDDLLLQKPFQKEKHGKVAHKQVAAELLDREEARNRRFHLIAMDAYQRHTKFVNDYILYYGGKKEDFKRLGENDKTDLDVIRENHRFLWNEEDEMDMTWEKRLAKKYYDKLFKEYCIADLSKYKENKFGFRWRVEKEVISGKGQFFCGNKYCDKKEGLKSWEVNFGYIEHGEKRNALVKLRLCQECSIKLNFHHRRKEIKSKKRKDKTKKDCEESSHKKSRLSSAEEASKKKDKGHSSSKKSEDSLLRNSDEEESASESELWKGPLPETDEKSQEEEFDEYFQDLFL
inactive: saracatinib 0.125 | sotrastaurin 0.133 | alvocidib 0.132 | Tubastatin A -0.023 | [1] -0.01 | defactinib 0 | rucaparib -0.035 | [2] -0.196 | encorafenib -0.103 | [3] -0.067

HRC (UniProt P23327)
Sequence of UniProt P23327 (P23327 whole entry, looked up): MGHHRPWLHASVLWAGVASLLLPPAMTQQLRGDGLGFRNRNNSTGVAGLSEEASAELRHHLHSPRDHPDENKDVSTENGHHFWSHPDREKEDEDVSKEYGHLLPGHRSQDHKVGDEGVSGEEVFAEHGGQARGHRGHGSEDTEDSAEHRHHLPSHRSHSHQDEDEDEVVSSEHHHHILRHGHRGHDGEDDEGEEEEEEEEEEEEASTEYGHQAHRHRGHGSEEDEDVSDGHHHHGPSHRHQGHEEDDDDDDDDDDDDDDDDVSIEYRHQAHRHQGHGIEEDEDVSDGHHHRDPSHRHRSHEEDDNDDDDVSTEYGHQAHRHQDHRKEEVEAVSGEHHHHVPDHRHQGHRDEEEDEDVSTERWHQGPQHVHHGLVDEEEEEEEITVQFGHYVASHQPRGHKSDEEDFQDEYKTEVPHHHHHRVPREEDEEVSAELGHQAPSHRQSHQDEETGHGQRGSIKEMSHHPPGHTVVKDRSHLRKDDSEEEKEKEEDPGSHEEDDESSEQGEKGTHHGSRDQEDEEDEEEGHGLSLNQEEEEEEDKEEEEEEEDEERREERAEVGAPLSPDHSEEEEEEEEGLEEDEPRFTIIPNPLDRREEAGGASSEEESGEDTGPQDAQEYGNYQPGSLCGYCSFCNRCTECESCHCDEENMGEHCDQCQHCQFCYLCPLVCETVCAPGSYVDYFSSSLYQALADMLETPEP
inactive: saracatinib 0.063 | sotrastaurin 0.057 | alvocidib 0.02 | Tubastatin A -0.125 | [1] 0.009 | defactinib -0.011 | rucaparib 0.01 | [2] -0.057 | encorafenib -0.066 | [3] 0.043

FUBP3 (UniProt Q96I24)
inactive: saracatinib 0.012 | sotrastaurin 0.05 | alvocidib 0.129 | Tubastatin A -0.092 | [1] -0.039 | defactinib 0.184 | rucaparib 0.167 | [2] -0.049 | encorafenib -0.003 | [3] -0.032

GBA2 (UniProt Q9HCG7)
inactive: saracatinib -0.046 | sotrastaurin -0.026 | alvocidib -0.063 | Tubastatin A -0.03 | [1] -0.012 | defactinib -0.07 | rucaparib -0.266 | [2] 0.11 | encorafenib 0.084 | [3] 0.071

GLYR1 (UniProt Q49A26)
inactive: saracatinib 0.007 | sotrastaurin 0.028 | alvocidib 0.14 | Tubastatin A -0.077 | [1] 0.021 | defactinib -0.029 | rucaparib 0.211 | [2] 0.04 | encorafenib -0.044 | [3] -0.033

HMGCR isoform 3 (UniProt P04035)
active: Tubastatin A 0.33
inactive: saracatinib 0.002 | sotrastaurin -0.287 | alvocidib -0.021 | [1] -0.133 | defactinib -0.004 | rucaparib -0.208 | [2] -0.024 | encorafenib 0.094 | [3] 0.146

HSPA8 (UniProt E9PK54)
inactive: saracatinib -0.058 | sotrastaurin -0.054 | alvocidib 0.332 | Tubastatin A -0.003 | [1] 0.072 | defactinib -0.012 | rucaparib -0.287 | [2] -0.033 | encorafenib 0.051 | [3] 0.048

HSD17B12 (UniProt Q53GQ0)
inactive: saracatinib -0.037 | sotrastaurin 0.151 | alvocidib -0.082 | Tubastatin A -0.007 | [1] 0.005 | defactinib -0.024 | rucaparib -0.043 | [2] 0.038 | encorafenib 0.027 | [3] 0.013

FKBP7 (UniProt Q9Y680)
Sequence of UniProt Q9Y680 (Q9Y680 whole entry, looked up): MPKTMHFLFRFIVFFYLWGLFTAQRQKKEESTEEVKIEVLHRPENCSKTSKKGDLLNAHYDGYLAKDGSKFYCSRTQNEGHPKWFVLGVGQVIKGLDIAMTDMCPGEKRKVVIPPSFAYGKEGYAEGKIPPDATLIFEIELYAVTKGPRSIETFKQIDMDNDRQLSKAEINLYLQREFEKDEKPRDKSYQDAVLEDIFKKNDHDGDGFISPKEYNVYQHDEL
inactive: saracatinib 0.073 | sotrastaurin 0.056 | alvocidib 0 | Tubastatin A -0.026 | [1] 0.008 | defactinib -0.032 | rucaparib 0.01 | [2] 0.031 | encorafenib 0.044 | [3] 0.036
